# Assay results reported in the supplement of paper PMC8728848.
# The sample as a whole holds a higher share of the strongest signals than the screen did.
# B1: PX15618A-bth-503-24-503 (Bacteroides thetaiotaomicron) (protein)
# chain: NKSEDKLSGDDFWAQGNETNAEAFLLSIYNSFRNATMSQRPFLTYSGDMRCAPITAYSTGDKYVAYLANNDMGELRNTYPDDARGGLIMQWDVFYTAIQDANILLAEIDKVPGMDELKRSRFKAEAIFMRSLSYFFIVRAFGDVPYYTNAYNEAPLPRTNMVIVLQNCLADLQPLLDDDPGAEVLPWSYSSYSSKGIRASRGSVIALMMHINLWLVQFDAQNKEQYYRNVVSLGEELERNNGAYSLLDINRSSVIFAGGSDEGLFEIAQNINFNEIFMMNAKFSDNVSYSCLNKSMPLFCYSGDYLMTLFPMYEDDARKELWFDEKIYSTSVSSSAPKEIKKFWNIDTYGNGTITSNSGNQIVFRYAGALLLYAEALAALGTNDTKACELLNRVRNRAHASEINTSGSELMDAIFWERCRELIGEGHYYYDLVRTGKVYNRNYCMNPMTRTNFNVGAWTWPIHRNALKNNTQIGLNLFWE
# Columns and labels:
# Assay in all cases: glycan array binding signal (z-score within array); higher = stronger binding
# Details in all cases: glycan notation: IUPAC condensed, linker removed
# [1] = target: Fuc(a1-2)Gal(b1-4)GlcNAc(b1-2)Man
# How it was run: (§1)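 Glycan array binding is given as a within-array Z-score, which can be read as non-binding when negative. The arrays, 3228 of them, came from the Consortium for Functional Glycomics database and were retained only where the protein sequence was available. Z-scores were averaged across arrays of the same protein sequence at different concentrations or buffers and across linkers.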
# [2] = target: Fuc(a1-2)Gal(b1-4)GlcNAc(b1-2)Man(a1-3)[Fuc(a1-2)Gal(b1-4)GlcNAc(b1-2)Man(a1-6)]Man(b1-4)GlcNAc(b1-4)GlcNAc
# How it was run: as §1
# [3] = target: Fuc(a1-2)Gal(b1-4)[Fuc(a1-3)]GlcNAc(b1-2)Man(a1-3)[Fuc(a1-2)Gal(b1-4)[Fuc(a1-3)]GlcNAc(b1-2)Man(a1-6)]Man(b1-4)GlcNAc(b1-4)[Fuc(a1-6)]GlcNAc
# How it was run: as §1
# Fuc(a1-2)Gal6S(b1-4)Glc = target: Fuc(a1-2)Gal6S(b1-4)Glc
# How it was run: as §1
# [4] = target: Fuc(a1-2)[Gal(a1-3)]Gal(b1-3)GlcNAc(b1-2)Man(a1-3)[Fuc(a1-2)[Gal(a1-3)]Gal(b1-3)GlcNAc(b1-2)Man(a1-6)]Man(b1-4)GlcNAc(b1-4)GlcNAc
# How it was run: as §1
# [5] = target: Fuc(a1-2)[GalNAc(a1-3)]Gal(b1-3)GlcNAc
# How it was run: as §1
# [6] = target: Fuc(a1-2)[GalNAc(a1-3)]Gal(b1-4)Glc
# How it was run: as §1
# [7] = target: Fuc(a1-3)[Gal(b1-4)]GlcNAc(b1-2)Man(a1-3)[Fuc(a1-3)[Gal(b1-4)]GlcNAc(b1-2)Man(a1-6)]Man(b1-4)GlcNAc(b1-4)GlcNAc
# How it was run: as §1
# [8] = target: Gal(a1-3)Gal(b1-3)[Fuc(a1-4)]GlcNAc(b1-2)Man(a1-3)[Gal(a1-3)Gal(b1-3)[Fuc(a1-4)]GlcNAc(b1-2)Man(a1-6)]Man(b1-4)GlcNAc(b1-4)GlcNAc
# How it was run: as §1
# [9] = target: Gal(a1-3)[Gal(a1-4)]Gal(b1-4)GlcNAc
# How it was run: as §1
# [10] = target: Gal(b1-3)GlcNAc(b1-2)[Gal(b1-3)GlcNAc(b1-6)]Man(a1-6)[Gal(b1-3)GlcNAc(b1-2)Man(a1-3)]Man(b1-4)GlcNAc(b1-4)GlcNAc
# How it was run: as §1
# [11] = target: Gal(b1-3)GlcNAc(b1-6)GalNAc
# How it was run: as §1
# [12] = target: Gal(b1-3)[Fuc(a1-4)]GlcNAc
# How it was run: as §1
# Gal(b1-4)GlcNAc(b1-2)Man = target: Gal(b1-4)GlcNAc(b1-2)Man
# How it was run: as §1
# [13] = target: Gal(b1-4)GlcNAc(b1-2)Man(a1-3)[Gal(b1-4)GlcNAc(b1-2)Man(a1-6)]Man(b1-4)GlcNAc(b1-4)[Fuc(a1-6)]GlcNAc
# How it was run: as §1
# [14] = target: Gal(b1-4)GlcNAc(b1-2)Man(a1-6)[Man(a1-3)]Man(b1-4)GlcNAc(b1-4)GlcNAc
# How it was run: as §1
# [15] = target: Gal(b1-4)GlcNAc(b1-3)Gal(b1-4)GlcNAc(b1-3)Gal(b1-4)GlcNAc(b1-3)Gal(b1-4)GlcNAc(b1-3)Gal(b1-4)GlcNAc(b1-2)Man(a1-3)[Gal(b1-4)GlcNAc(b1-3)Gal(b1-4)GlcNAc(b1-3)Gal(b1-4)GlcNAc(b1-3)Gal(b1-4)GlcNAc(b1-3)Gal(b1-4)GlcNAc(b1-2)Man(a1-6)]Man(b1-4)GlcNAc(b1-4)GlcNAc
# How it was run: as §1
# [16] = target: Gal(b1-4)GlcNAc(b1-3)Gal(b1-4)GlcNAc(b1-3)Gal(b1-4)GlcNAc(b1-3)Gal(b1-4)GlcNAc(b1-3)Gal(b1-4)GlcNAc(b1-3)Gal(b1-4)GlcNAc(b1-2)Man(a1-3)[Gal(b1-4)GlcNAc(b1-3)Gal(b1-4)GlcNAc(b1-3)Gal(b1-4)GlcNAc(b1-3)Gal(b1-4)GlcNAc(b1-3)Gal(b1-4)GlcNAc(b1-3)Gal(b1-4)GlcNAc(b1-2)Man(a1-6)]Man(b1-4)GlcNAc(b1-4)GlcNAc
# How it was run: as §1
# [17] = target: Gal(b1-4)GlcNAc(b1-3)Gal(b1-4)GlcNAc(b1-3)GalNAc
# How it was run: as §1
# Gal3S6S(b1-4)GlcNAc = target: Gal3S6S(b1-4)GlcNAc
# How it was run: as §1
# [18] = target: GalNAc3S(b1-4)[Fuc(a1-3)]GlcNAc
# How it was run: as §1
# [19] = target: GlcA3S(b1-3)Gal(b1-4)GlcNAc(b1-2)Man
# How it was run: as §1
# [20] = target: GlcNAc(a1-4)Gal(b1-4)GlcNAc(b1-3)Gal(b1-4)GlcNAc(b1-3)Gal(b1-4)GlcNAc
# How it was run: as §1
# [21] = target: GlcNAc(b1-2)Man(a1-3)[GlcNAc(b1-4)][GlcNAc(b1-2)Man(a1-6)]Man(b1-4)GlcNAc(b1-4)GlcNAc
# How it was run: as §1
# [22] = target: GlcNAc(b1-2)[GlcNAc(b1-4)]Man(a1-3)[GlcNAc(b1-2)Man(a1-6)]Man(b1-4)GlcNAc(b1-4)GlcNAc
# How it was run: as §1
# GlcNAc(b1-3)Gal(b1-4)Glc = target: GlcNAc(b1-3)Gal(b1-4)Glc
# How it was run: as §1
# [23] = target: GlcNAc(b1-3)Gal(b1-4)GlcNAc(b1-3)Gal(b1-4)GlcNAc
# How it was run: as §1
# [24] = target: GlcNAc(b1-3)Gal(b1-4)GlcNAc(b1-3)Gal(b1-4)GlcNAc(b1-3)Gal(b1-4)GlcNAc(b1-2)Man(a1-3)[GlcNAc(b1-3)Gal(b1-4)GlcNAc(b1-3)Gal(b1-4)GlcNAc(b1-3)Gal(b1-4)GlcNAc(b1-2)Man(a1-6)]Man(b1-4)GlcNAc(b1-4)[Fuc(a1-6)]GlcNAc
# How it was run: as §1
# [25] = target: GlcNAc(b1-3)Gal(b1-4)GlcNAc(b1-3)GalNAc
# How it was run: as §1
# Kdn(a2-6)Gal(b1-4)GlcNAc = target: Kdn(a2-6)Gal(b1-4)GlcNAc
# How it was run: as §1
# [26] = target: Man(a1-2)Man(a1-3)[Man(a1-2)Man(a1-6)]Man
# How it was run: as §1
# [27] = target: Man(a1-3)[Man(a1-6)]Man(a1-6)[Man(a1-3)]Man(b1-4)GlcNAc(b1-4)GlcNAc
# How it was run: as §1
# MurNAc(b1-4)GlcNAc = target: MurNAc(b1-4)GlcNAc
# How it was run: as §1
# [28] = target: Neu5Ac(a2-3)Gal(b1-3)GalNAc
# How it was run: as §1
# [29] = target: Neu5Ac(a2-3)Gal(b1-3)]Neu5Ac(a2-3)Gal(b1-4)]GlcNAc
# How it was run: as §1
# [30] = target: Neu5Ac(a2-3)Gal(b1-4)GlcNAc(b1-2)[Neu5Ac(a2-3)Gal(b1-4)GlcNAc(b1-4)]Man(a1-3)[GlcNAc(b1-4)][Neu5Ac(a2-3)Gal(b1-4)GlcNAc(b1-4)Man(a1-6)]Man(b1-4)GlcNAc(b1-4)GlcNAc
# How it was run: as §1
# [31] = target: Neu5Ac(a2-3)Gal(b1-4)GlcNAc(b1-3)Gal(b1-4)GlcNAc(b1-3)GalNAc
# How it was run: as §1
# [32] = target: Neu5Ac(a2-3)[GalNAc(b1-4)]Gal(b1-4)Glc
# How it was run: as §1
# [33] = target: Neu5Ac(a2-6)Gal(b1-4)GlcNAc(b1-2)Man(a1-3)[Neu5Ac(a2-6)Gal(b1-4)GlcNAc(b1-2)Man(a1-6)]Man(b1-4)GlcNAc(b1-4)GlcNAc
# How it was run: as §1
# [34] = target: Neu5Ac(a2-8)Neu5Gc(a2-3)Gal(b1-4)GlcNAc
# How it was run: as §1
# Neu5Gc(a2-3)Gal(b1-4)Glc = target: Neu5Gc(a2-3)Gal(b1-4)Glc
# How it was run: as §1
# [35] = target: Neu5Gc(a2-6)Gal(b1-4)GlcNAc
# How it was run: as §1
binder,measurement,setting,value
B1,glycan array binding signal (z-score),[1],-0.103
same,glycan array binding signal (z-score),[2],2.2
same,glycan array binding signal (z-score),[3],0.352
same,glycan array binding signal (z-score),Fuc(a1-2)Gal6S(b1-4)Glc,2.77
same,glycan array binding signal (z-score),[4],-0.62
same,glycan array binding signal (z-score),[5],-0.665
same,glycan array binding signal (z-score),[6],-0.32
same,glycan array binding signal (z-score),[7],-0.28
same,glycan array binding signal (z-score),[8],6.49
same,glycan array binding signal (z-score),[9],3.72
same,glycan array binding signal (z-score),[10],2.47
same,glycan array binding signal (z-score),[11],2.58
same,glycan array binding signal (z-score),[12],-0.361
same,glycan array binding signal (z-score),Gal(b1-4)GlcNAc(b1-2)Man,-0.307
same,glycan array binding signal (z-score),[13],0.092
same,glycan array binding signal (z-score),[14],12.1
same,glycan array binding signal (z-score),[15],2.83
same,glycan array binding signal (z-score),[16],2.95
same,glycan array binding signal (z-score),[17],-0.08
same,glycan array binding signal (z-score),Gal3S6S(b1-4)GlcNAc,3.43
same,glycan array binding signal (z-score),[18],-0.361
same,glycan array binding signal (z-score),[19],-0.619
same,glycan array binding signal (z-score),[20],-0.188
same,glycan array binding signal (z-score),[21],-0.381
same,glycan array binding signal (z-score),[22],-0.803
same,glycan array binding signal (z-score),GlcNAc(b1-3)Gal(b1-4)Glc,-0.199
same,glycan array binding signal (z-score),[23],-0.161
same,glycan array binding signal (z-score),[24],0.037
same,glycan array binding signal (z-score),[25],0.059
same,glycan array binding signal (z-score),Kdn(a2-6)Gal(b1-4)GlcNAc,0.229
same,glycan array binding signal (z-score),[26],-0.505
same,glycan array binding signal (z-score),[27],0.524
same,glycan array binding signal (z-score),MurNAc(b1-4)GlcNAc,0.506
same,glycan array binding signal (z-score),[28],-0.436
same,glycan array binding signal (z-score),[29],0.09
same,glycan array binding signal (z-score),[30],-0.189
same,glycan array binding signal (z-score),[31],-0.707
same,glycan array binding signal (z-score),[32],-0.82
same,glycan array binding signal (z-score),[33],-0.217
same,glycan array binding signal (z-score),[34],13.7
same,glycan array binding signal (z-score),Neu5Gc(a2-3)Gal(b1-4)Glc,-0.471
same,glycan array binding signal (z-score),[35],-0.58
